Reference: PubChem BioAssay AID1159580 (chemical genetic matrix, 2015)
Among all 5,500 compounds or so, about 2,000 (36%) were called active. Another 18% or so got no clear call; they are omitted. Rule as the data show it: active = normalized growth mostly below about 0.91 (no sharp cut-off); inconclusive = no clear call, values can overlap the other calls; inactive = mostly above about 0.92. The list shows a part of the results.

Test: chemical genetic growth profiling, strain panel (AID 1159580);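 also: tested at 20 µM; growth read once vehicle control cultures reached saturation at 30 °C; 1 = growth at the plate median or of vehicle wells; lower values mean less growth of the strain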
Details: growth OD

Measured: normalized growth

CCn1cc(C(=O)O)c(=O)c2cc(F)c(N3CCNCC3)cc21
inactive: S. cerevisiae deletion strains, locus YJR043C, strain POL32, stronger effect = lower value 0.99 | S. cerevisiae deletion strains, locus YJR066W, strain TOR1, stronger effect = lower value 0.954 | S. cerevisiae deletion strains, locus YKL009W, strain mrt4, stronger effect = lower value 0.994 | S. cerevisiae deletion strains, locus YKL068W, stronger effect = lower value 1.01 | S. cerevisiae deletion strains, locus YKL085W, strain MDH1 (second series), stronger effect = lower value 1 | S. cerevisiae deletion strains, locus YKL085W, strain MDH1, stronger effect = lower value 1 | S. cerevisiae deletion strains, locus YKL160W, strain elf1, stronger effect = lower value 1.02 | S. cerevisiae deletion strains, locus YKL190W, strain CNB1, stronger effect = lower value 1.01 | S. cerevisiae deletion strains, locus YKR001C, strain vps1, stronger effect = lower value 0.985 | S. cerevisiae deletion strains, locus YKR026C, strain gcn3, stronger effect = lower value 0.978 | S. cerevisiae deletion strains, locus YKR091W, strain srl3, stronger effect = lower value 0.992 | S. cerevisiae deletion strains, locus YLL001W, strain dnm1, stronger effect = lower value 0.998 | S. cerevisiae deletion strains, locus YLL026W, stronger effect = lower value 0.992 | S. cerevisiae deletion strains, locus YLL041C, strain sdh2, stronger effect = lower value 0.981 | S. cerevisiae deletion strains, locus YLR027C, strain aat2, stronger effect = lower value 0.988 | S. cerevisiae deletion strains, locus YLR039C, strain RIC1, stronger effect = lower value 0.92 | S. cerevisiae deletion strains, locus YLR058C, strain SHM2, stronger effect = lower value 1.01 | S. cerevisiae deletion strains, locus YLR102C, strain apc9, stronger effect = lower value 1 | S. cerevisiae deletion strains, locus YLR113W, strain HOG1, stronger effect = lower value 1.02 | S. cerevisiae deletion strains, locus YLR221C, strain rsa3, stronger effect = lower value 1.01 | S. cerevisiae deletion strains, locus YLR258W, strain gsy2, stronger effect = lower value 0.988 | S. cerevisiae deletion strains, locus YLR262C, strain YPT6 (second series), stronger effect = lower value 0.97 | S. cerevisiae deletion strains, locus YLR262C, strain YPT6, stronger effect = lower value 0.92 | S. cerevisiae deletion strains, locus YLR268W, strain sec22, stronger effect = lower value 0.96 | S. cerevisiae deletion strains, locus YLR320W, strain mms22, stronger effect = lower value 0.998 | S. cerevisiae deletion strains, locus YLR330W, strain CHS5, stronger effect = lower value 1 | S. cerevisiae deletion strains, locus YLR342W, strain FKS1 (second series), stronger effect = lower value 0.927 | S. cerevisiae deletion strains, locus YLR342W, strain FKS1, stronger effect = lower value 0.991 | S. cerevisiae deletion strains, locus YLR357W, strain rsc2, stronger effect = lower value 0.95 | S. cerevisiae deletion strains, locus YLR370C, strain arc18, stronger effect = lower value 0.982 | S. cerevisiae deletion strains, locus YLR371W, strain rom2, stronger effect = lower value 1.01 | S. cerevisiae deletion strains, locus YLR384C, strain iki3, stronger effect = lower value 0.983 | S. cerevisiae deletion strains, locus YLR418C, strain cdc73, stronger effect = lower value 0.924 | S. cerevisiae deletion strains, locus YML016C, strain PPZ1, stronger effect = lower value 1 | S. cerevisiae deletion strains, locus YML032C, strain rad52, stronger effect = lower value 0.987 | S. cerevisiae deletion strains, locus YML120C, strain ndi1, stronger effect = lower value 0.976 | S. cerevisiae deletion strains, locus YML124C, strain tub3, stronger effect = lower value 1 | S. cerevisiae deletion strains, locus YMR058W, strain fet3, stronger effect = lower value 0.986 | S. cerevisiae deletion strains, locus YMR078C, strain ctf18, stronger effect = lower value 1.01 | S. cerevisiae deletion strains, locus YMR125W, strain sto1, stronger effect = lower value 0.965 | S. cerevisiae deletion strains, locus YMR129W, stronger effect = lower value 0.969 | S. cerevisiae deletion strains, locus YMR205C, strain PFK2, stronger effect = lower value 1.01 | S. cerevisiae deletion strains, locus YMR223W, strain ubp8, stronger effect = lower value 0.989 | S. cerevisiae deletion strains, locus YMR231W, strain pep5, stronger effect = lower value 0.987 | S. cerevisiae deletion strains, locus YMR263W, strain SAP30, stronger effect = lower value 0.998 | S. cerevisiae deletion strains, locus YMR307W, strain GAS1, stronger effect = lower value 0.899 | S. cerevisiae deletion strains, locus YNL067W, strain RPL9B, stronger effect = lower value 1.01 | S. cerevisiae deletion strains, locus YNL071W, strain lat1, stronger effect = lower value 0.962 | S. cerevisiae deletion strains, locus YNL128W, strain TEP1, stronger effect = lower value 1.03 | S. cerevisiae deletion strains, locus YNL183C, strain NPR1, stronger effect = lower value 0.962 | S. cerevisiae deletion strains, locus YNL209W, strain ssb2, stronger effect = lower value 0.986 | S. cerevisiae deletion strains, locus YNL233W, strain BNI4, stronger effect = lower value 0.998 | S. cerevisiae deletion strains, locus YNL248C, strain rpa49, stronger effect = lower value 0.992 | S. cerevisiae deletion strains, locus YNL250W, strain rad50, stronger effect = lower value 0.985 | S. cerevisiae deletion strains, locus YNL271C, strain bni1, stronger effect = lower value 0.986 | S. cerevisiae deletion strains, locus YNL298W, strain CLA4, stronger effect = lower value 0.99 | S. cerevisiae deletion strains, locus YNL307C, strain MCK1, stronger effect = lower value 0.997 | S. cerevisiae deletion strains, locus YNL322C, strain KRE1 (second series), stronger effect = lower value 0.981 | S. cerevisiae deletion strains, locus YNR049C, strain mso1, stronger effect = lower value 0.985 | S. cerevisiae deletion strains, locus YNR052C, strain pop2, stronger effect = lower value 0.998 | S. cerevisiae deletion strains, locus YOL006C, strain TOP1, stronger effect = lower value 0.965 | S. cerevisiae deletion strains, locus YOL012C, strain htz1 0.792 | S. cerevisiae deletion strains, locus YOL147C, strain pex11, stronger effect = lower value 0.999 | S. cerevisiae deletion strains, locus YOR001W, strain rrp6, stronger effect = lower value 0.94 | S. cerevisiae deletion strains, locus YOR061W, strain CKA2, stronger effect = lower value 1 | S. cerevisiae deletion strains, locus YOR069W, strain VPS5, stronger effect = lower value 1.01 | S. cerevisiae deletion strains, locus YOR070C, strain gyp1, stronger effect = lower value 0.979 | S. cerevisiae deletion strains, locus YOR080W, strain dia2, stronger effect = lower value 0.974 | S. cerevisiae deletion strains, locus YOR083W, strain WHI5, stronger effect = lower value 1.04 | S. cerevisiae deletion strains, locus YOR106W, strain vam3, stronger effect = lower value 1 | S. cerevisiae deletion strains, locus YOR136W, strain idh2, stronger effect = lower value 1.01 | S. cerevisiae deletion strains, locus YOR144C, strain elg1, stronger effect = lower value 0.998 | S. cerevisiae deletion strains, locus YOR184W, strain ser1, stronger effect = lower value 1.01 | S. cerevisiae deletion strains, locus YOR231W, strain MKK1, stronger effect = lower value 0.988 | S. cerevisiae deletion strains, locus YOR265W, strain rbl2, stronger effect = lower value 0.983 | S. cerevisiae deletion strains, locus YOR270C, strain vph1, stronger effect = lower value 0.956 | S. cerevisiae deletion strains, locus YOR290C, strain snf2, stronger effect = lower value 0.974 | S. cerevisiae deletion strains, locus YOR316C, strain cot1, stronger effect = lower value 1.01 | S. cerevisiae deletion strains, locus YPL051W, strain arl3, stronger effect = lower value 0.994 | S. cerevisiae deletion strains, locus YPL055C, strain LGE1, stronger effect = lower value 0.991 | S. cerevisiae deletion strains, locus YPL078C, strain atp4, stronger effect = lower value 0.979 | S. cerevisiae deletion strains, locus YPL106C, strain sse1, stronger effect = lower value 0.972 | S. cerevisiae deletion strains, locus YPL240C, strain hsp82, stronger effect = lower value 0.983 | S. cerevisiae deletion strains, locus YPL256C, strain CLN2, stronger effect = lower value 0.944 | S. cerevisiae deletion strains, locus YPR119W, strain clb2, stronger effect = lower value 1 | S. cerevisiae deletion strains, locus YPR141C, strain kar3, stronger effect = lower value 1 | S. cerevisiae deletion strains, locus YPR163C, strain tif3, stronger effect = lower value 1 | S. cerevisiae deletion strains, locus YPR167C, strain met16, stronger effect = lower value 1.01 | S. cerevisiae deletion strains, strain wtn01, stronger effect = lower value 0.998 | S. cerevisiae strains, strain wild type, stronger effect = lower value 1.01
